Compounds with a hit are over-represented: about 2.3% of the library has one in this group of screens.
M1 antag – blocks human M1 muscarinic receptor; P11229; CHO-K1 hM1, Fluo-8 calcium fluorescence, ACh EC80 antagonist; inhibition, % at 3 µM; 360,000 tested, 1.3% active; AID 588852;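 active = percent inhibition above its own plate's cutoff, namely the mean of that plate's compound wells plus 3 SD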;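 note: peak over basal fluorescence ratio during 140 s after agonist addition; 0% = ACh EC80 plus DMSO and 100% = DMSO alone without agonist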
Target sequence (P11229 whole entry, looked up): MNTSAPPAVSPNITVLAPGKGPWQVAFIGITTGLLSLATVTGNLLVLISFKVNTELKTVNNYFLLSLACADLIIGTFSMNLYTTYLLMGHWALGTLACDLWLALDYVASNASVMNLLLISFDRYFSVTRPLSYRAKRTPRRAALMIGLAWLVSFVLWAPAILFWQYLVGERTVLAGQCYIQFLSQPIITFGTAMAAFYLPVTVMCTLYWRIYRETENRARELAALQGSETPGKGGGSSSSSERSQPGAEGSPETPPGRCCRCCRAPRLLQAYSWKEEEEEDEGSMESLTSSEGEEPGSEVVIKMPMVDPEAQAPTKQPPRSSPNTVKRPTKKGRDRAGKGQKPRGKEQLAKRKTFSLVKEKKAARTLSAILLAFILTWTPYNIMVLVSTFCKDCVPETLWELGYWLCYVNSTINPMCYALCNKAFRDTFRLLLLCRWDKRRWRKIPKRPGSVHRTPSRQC
M1 ag parental – counter-screen for M1 agonists: effect in parental CHO-K1 cells. Fluo-8 calcium fluorescence; scaled to maximal ATP response, vehicle zero. activation, % at 3 µM. 360,000 tested, 0.48% active. AID 602248; in the data active = activation above about 15%;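 note: untransfected CHO-K1 host cells lacking M1 receptor as counterscreen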
CHRM1 PAM – human CHRM1 positive allosteric modulation. P11229. CHO-K1 hM1, Fluo-8 calcium fluorescence, ACh EC20; 0% = ACh EC20, 100% = maximal ACh. activation, % at 3 µM. 360,000 tested, 0.088% active; in the data active = activation above about 19%, passing the limit was not always enough
CHO-K1 Ca antag – nonselective inhibitor or artifact in parental CHO-K1 cells; 360,000 tested, 0.6% active; inhibition, % at 3 µM; AID 602250; ATP-induced calcium, Fluo-8 fluorescence;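 active = inhibition above a per-plate cutoff, the plate's mean sample inhibition plus 3 SD, cut at about 24% in these data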;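 note: 0% = DMSO plus EC80 ATP and 100% = DMSO alone without ATP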
M1 PAM parental – nonselective activator or artifact in parental CHO-K1 calcium assay | AID 602247 | ATP EC20, Fluo-8 calcium fluorescence; 0% at ATP EC20, 100% at ATP max | activation, % at 3 µM | 360,000 tested, 0.02% active;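 active = activation above the run cutoff, the mean activation of all test compounds plus 3 SD, cut at about 40% in these data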;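 note: peak over basal fluorescence ratio in a 140 s read after ATP addition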
CHRM1 agonist – human M1 muscarinic receptor agonism | CHO-K1 hM1, Fluo-8 calcium fluorescence, agonist mode; 0% DMSO, 100% acetylcholine EC100 | P11229 | 360,000 tested, 0.33% active | activation, % at 3 µM;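 active = activation above the run's mean compound activation plus 3 SD, cut at about 16% in these data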;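 note: peak over basal fluorescence ratio within a 140 s kinetic read after compound addition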
Active calls of the source: *.

Cn1ccc2c(-c3cccc4ccccc34)cc3c(c21)C1CCC3C1 (configuration not stated) was read as M1 antag 1, M1 ag parental 0, CHRM1 PAM 17, CHO-K1 Ca antag 38*, M1 PAM parental -9 and CHRM1 agonist 10.
For COc1cc(NC(=O)[C@H]2O[C@@H](n3ccc(N)nc3=O)[C@H](O)[C@@H]2O)cc(OC)c1OC the results were M1 antag -11, M1 ag parental 0, CHRM1 PAM -7, CHO-K1 Ca antag -9, M1 PAM parental -6 and CHRM1 agonist -1.
Cc1cc(C)c(NC(=O)CN(C)CC(=O)Nc2cccc(S(=O)(=O)N(C)c3ccccc3)c2)c(C)c1 was read as M1 antag 36*, M1 ag parental 9, CHRM1 PAM -14, CHO-K1 Ca antag -9, M1 PAM parental -1 and CHRM1 agonist -1.
Screening Cc1csc(NC(=O)CSc2nnc(-c3ccoc3C)o2)n1 returned M1 antag -13, M1 ag parental 0, CHRM1 PAM 6, CHO-K1 Ca antag -7, M1 PAM parental 13 and CHRM1 agonist -1.
For Cc1ccc(S(=O)(=O)NNC(=O)C2CCN(Cc3ccccc3)CC2)cc1 the results were M1 antag 80*, M1 ag parental 0, CHRM1 PAM -21, CHO-K1 Ca antag -19, M1 PAM parental 17 and CHRM1 agonist -5.
For COc1ccc(NC(=O)C(c2ccccc2)N2CCN(c3ccccn3)CC2)cc1Cl (configuration not stated) the results were M1 antag -8, M1 ag parental 0, CHRM1 PAM 2, CHO-K1 Ca antag 1, M1 PAM parental 7 and CHRM1 agonist -10.
Cc1cc2ccccc2n1CCNCc1c(C(=O)N2CCOCC2)nc2ccccn12 was read as M1 antag -14, M1 ag parental 11, CHRM1 PAM 3, CHO-K1 Ca antag 24*, M1 PAM parental 12 and CHRM1 agonist -1.
`COc1ccc(S(=O)(=O)N(C)C[C@@H]2OCc3cnnn3CCCC(=O)N([C@@H](C)CO)C[C@@H]2C)cc1` gave M1 antag -38, M1 ag parental 1, CHRM1 PAM 28*, CHO-K1 Ca antag -6, M1 PAM parental 19 and CHRM1 agonist 5.
`Cc1c(Cl)cccc1NC(=O)CCN1CCCCC1` gave M1 antag 4, M1 ag parental 0, CHRM1 PAM -1, CHO-K1 Ca antag 1, M1 PAM parental 8 and CHRM1 agonist -5.
For Cc1cc(C(=O)CN2C(=O)NC(CC(C)C)C2=O)c(C)n1C1CC1 (configuration not stated) the results were M1 antag -4, M1 ag parental 1, CHRM1 PAM 2, CHO-K1 Ca antag 7, M1 PAM parental -6 and CHRM1 agonist -1.
Screening CN(c1ccccc1)S(=O)(=O)c1cccc(NC(=O)CN2CCCc3ccccc32)c1 returned M1 antag 15, M1 ag parental 15*, CHRM1 PAM -3, CHO-K1 Ca antag 8, M1 PAM parental 10 and CHRM1 agonist -3.
Cc1ccccc1C(=O)NNC(=O)c1ccc(Br)cc1 was read as M1 antag 6, M1 ag parental 0, CHRM1 PAM 7, CHO-K1 Ca antag 22, M1 PAM parental -11 and CHRM1 agonist 0.
For S=C(NCc1ccncc1)Nc1cc(Cl)cc(Cl)c1 the results were M1 antag 5, M1 ag parental 13, CHRM1 PAM 5, CHO-K1 Ca antag 27*, M1 PAM parental -14 and CHRM1 agonist 13.
O=C(c1[nH]ncc1-c1ccccc1)C1CO1 (configuration not stated) was read as M1 antag -11, M1 ag parental 19*, CHRM1 PAM 9, CHO-K1 Ca antag 5, M1 PAM parental 17 and CHRM1 agonist -1.
Screening CCC(=O)c1ccccc1OCCCN1CCC(Cc2ccccc2)CC1 returned M1 antag 92*, M1 ag parental 9, CHRM1 PAM -27, CHO-K1 Ca antag 5, M1 PAM parental -15 and CHRM1 agonist -3.
For CCCC(=O)NC(=S)Nc1ccc(NC(=O)c2cccs2)cc1 the results were M1 antag -4, M1 ag parental 1, CHRM1 PAM 5, CHO-K1 Ca antag -2, M1 PAM parental 16 and CHRM1 agonist -2.
Screening CN(C)C(CNC(=O)CCC(=O)c1ccc(Br)cc1)c1ccccc1 (configuration not stated) returned M1 antag 35*, M1 ag parental 2, CHRM1 PAM -28, CHO-K1 Ca antag -14, M1 PAM parental -3 and CHRM1 agonist -8.
`O=C(C1CC(c2ccc(F)cc2)=NO1)N1CCCCC1` (configuration not stated) gave M1 antag 3, M1 ag parental 0, CHRM1 PAM -2, CHO-K1 Ca antag -12, M1 PAM parental 14 and CHRM1 agonist -3.
For COc1cc(C23CCCN(CCC(C(C)(C)C)C2)C32OCCO2)cc(OC)c1OC (configuration not stated) the results were M1 ag parental 0, CHO-K1 Ca antag -21 and M1 PAM parental 3.
Cc1ccc(NC(=O)COc2ccc(N(C)C(=O)C(C)(C)C)cc2)cc1S(=O)(=O)N1CCCCC1 was read as M1 antag 53*, M1 ag parental 16*, CHRM1 PAM -17, CHO-K1 Ca antag 29*, M1 PAM parental -22 and CHRM1 agonist 2.
Cc1cc(-c2ccc([N+](=O)[O-])cc2)cc(C)n1 was read as M1 antag -16, M1 ag parental -1, CHRM1 PAM 15, CHO-K1 Ca antag -6, M1 PAM parental 1 and CHRM1 agonist -3.
`N#C/C(=C\c1ccc(N2CCCCC2)o1)C(N)=O` gave M1 antag -7, M1 ag parental 7, CHRM1 PAM 5, CHO-K1 Ca antag 7, M1 PAM parental 7 and CHRM1 agonist -3.
`CC(=O)N1CCN(C(=O)c2ccc(Cl)c(S(=O)(=O)N3CCc4ccccc43)c2)CC1` gave M1 antag -10, M1 ag parental 1, CHRM1 PAM 9, CHO-K1 Ca antag -17, M1 PAM parental 8 and CHRM1 agonist -4.
For CN(C(=O)CCc1nnc(-c2ccc(-c3ccccc3)cc2)o1)C1CCOCC1 the results were M1 antag 19, M1 ag parental 17*, CHRM1 PAM -10, CHO-K1 Ca antag 2, M1 PAM parental -6 and CHRM1 agonist 4.
Screening CN(C)CCC(=O)N1c2ccccc2Sc2ccc(Cl)cc21 returned M1 antag 99*, M1 ag parental 0, CHRM1 PAM -34, CHO-K1 Ca antag 8, M1 PAM parental 10 and CHRM1 agonist -13.
Screening O=c1c2oc3nc4c(cc3c2ncn1CCCc1ccccc1)CCCC4 returned M1 antag 3, M1 ag parental 6, CHRM1 PAM -1, CHO-K1 Ca antag 1, M1 PAM parental 9 and CHRM1 agonist -2.
